Shiga inhibitor = A qHTS for Small Molecule Inhibitors of Shiga Toxin | Vero cells, Shiga toxin protein synthesis inhibition reporter | 290,000 tested, 9.2% active | inhibition, % at 38.7 µM | AID 2315, 2010; in the data active means inhibition mostly above about 28%, no sharp cut-off; inactive means mostly below about 43%; further: 0% is about no effect
Pf growth 96h = Primary qHTS for delayed death inhibitors of the malarial parasite plastid, 96 hour incubation. P. falciparum luciferase reporter growth, 96 h. Potency, µM (series often up to 28.7 µM), without a hit: at the top dose activity change, negative = inhibition, most hits filed as inhibitors. 320,000 tested, 6.9% active. AID 504834, 2011; further: potency means the concentration at half of the fitted maximal effect; on the % scale 0 is the no-effect control and ±100 the full control effect
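P. falciparum expressing integrated firefly luciferase grown in erythrocytes (2% hematocrit, 0.05% parasitemia final) with compounds for 96 hours at 37 C, 5% CO2. Growth inhibition read as loss of luminescence after adding luciferase detection reagent.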
Cycloheximide cs = Cycloheximide Counterscreen for Small Molecule Inhibitors of Shiga Toxin | cell reporter, cycloheximide protein synthesis inhibition counterscreen | max response, % | 300,000 tested, 12% active | AID 2314, 2010; in the data active means max response mostly above about 13%, no sharp cut-off; inactive means mostly below about 14%; further: read at 38.3 µM for the half of the compounds with a filed dose; 0% is about no effect
Pf growth 48h = Primary qHTS for delayed death inhibitors of the malarial parasite plastid, 48 hour incubation. 310,000 tested, 5.9% active. Potency, µM (doses to about 28.7 µM), inactives show top-dose activity change, negative = inhibition, hits mostly inhibitors. P. falciparum luciferase growth in erythrocytes, 48 h; further: potency means the concentration at half of the fitted maximal effect; on the % scale 0 is the no-effect control and ±100 the full control effect
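Luciferase-expressing parasites in RBCs, 2% Hct / 0.1% parasitemia final; RPMI 1640 + 0.5% Albumax; 37 C, 5% CO2, one generation; luminescence read-out, lower signal = inhibition.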
NS1 inh = qHTS Assay for Inhibitors of Influenza NS1 Protein Function | 270,000 tested, 0.4% active | AID 2326, 2010 | Potency, µM (top dose mostly 46.1 µM), without a hit: top-dose activity, positive = more growth; calls by dose curve; further: potency means the concentration at half of the fitted maximal effect; actives are rising curves; nearly all actives have a fitted effect of over 50% in size
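In this qHTS, NS1 from influenza A is expressed in budding yeast, where it slows growth. Cells are switched from glucose to 2% galactose medium (pH 6.0, -URA), treated with compound, and growth recovery is read at OD600.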
Active calls of the source: *; i = inactive; ? = inconclusive; . = no result given; + = active, no number; [ ] = dose if it differs, or a comment. Most compounds without a hit are left out; they make up all but 21% or so of the library. Unless noted, the call rests on the fitted dose curve; in most records, active means well fitted inhibition curve with a large enough effect; inconclusive means small, poorly fitted or top-dose-only effect, or another doubt; inactive means no such curve, though single readings can be large or run the other way.

SMILES	Shiga inhibitor	Pf growth 96h	Cycloheximide cs	Pf growth 48h	NS1 inh
CCOC(=O)c1cc(-c2ccccc2)n(CCC(=O)NC(C)CC)c1C (stereo unspecified)	-10.6	4.15µM*	-2.1	?	-13.1%
O=C(Nc1ccncc1)c1cc(-c2ccccn2)nc2ccccc12	-9.3	?	1.1	-12.1%	.
Cc1cc(=O)oc(C)c1C(=O)N1CCN(C(c2ccccc2)c2ccccc2)CC1	1.3	9.28µM*	-1.9	13.1µM*	-40.2%
Cc1ccc2cccnc2c1NC(=S)NC(=O)c1ccccc1	69.7*	?	26.2*	?	-2.1%
CNC(=O)c1ccc(NC(=O)/C=C/c2cccc(F)c2)cc1	63.6	27.1%	27.3*	37.8%	.
CCCCC(=O)OCC(=O)c1[nH]c(C)c(C(C)=O)c1C	65.7*	?	38.6*	-16.2%	.
COC(=O)[C@@]1(Cc2ccc(OC)cc2)[C@H]2c3cc(C(=O)N(C)C)n(Cc4ccc(OC(F)(F)F)cc4)c3C[C@H]2CN1C(=O)c1ccccc1	-13.7	3.29µM*	-2.0	?	?
Clc1ccc(Cc2nnc(-c3ccccc3Br)o2)cc1	38.8*	-108.9%	21.8*	-13.2%	-53.5%
COc1cccc(-n2c(SCC(=O)Nc3nccs3)nnc2-c2ccoc2C)c1	14.1	145.3%	7.0	8.28µM*	-24.4%
C=C1CCN(C(CC(C)C)C(=O)NCc2ccc(OC)cc2)S(=O)(=O)c2ccccc21 (stereo unspecified)	-1.8	.	-3.3	.	.
Oc1ccc(C2=NNC(c3ccc(O)cc3)=NN2)cc1	-12.9	?	-4.7	4.8%	1.2%
CCOC(=O)c1cc(-c2ccccc2)sc1NC(=O)C(C)Sc1nnnn1C (stereo unspecified)	-5.3	10.4µM*	-2.7	?	-10.0%
CCOc1cc(-c2nnc(-c3ccco3)o2)cc(OCC)c1OCC	+	.	21.7*	?	7.1%
COc1ccc(C2=NO[C@@H]3C(=O)N(C4CCCCC4)C(=O)[C@H]23)cc1OC	-6.4	?	-1.6	19.3%	-1.4%
C=CCNc1ncnc2c1[nH]c1ccccc12	12.9	?	10.2*	13.1µM*	-14.6%
Cc1cnc(NC(=O)CSc2nnc(-c3ccccc3)o2)s1	43.6*	-31.2%	41.5*	130.3%	3.3%
O=C(C[n+]1cccc2ccccc21)c1ccc(NC(=O)c2ccccc2)cc1	13.4	?	-0.4	2.08µM*	.
COc1nc(NCc2cccnc2)nc(NC2CCCCC2)n1	34.8*	?	71.3*	?	-44.6%
CCC(=O)Nc1nnc(SCc2ccc(F)cc2)s1	31.9	-30.0%	-0.3	-1.6%	5.4%
Cc1nn(C)c(C)c1/C=N/N=C1\CCC2C3CCc4cc(O)ccc4C3CCC12C (stereo unspecified)	19.0	.	-1.9	2.94µM*	3.6%
Nc1nc(COc2ccc(Cl)cc2)cs1	65.0*	129.2%	32.7*	132.3%	2.0%
O=C(CN(Cc1ccc(Cl)cc1)C(=O)c1csnn1)NCc1ccc(F)cc1	1.2	20.1%	-2.9	1.7%	-1.6%
C/C(=N\NC(=O)c1nnn(-c2nonc2N)c1-c1ccc2c(c1)OCO2)c1ccc(C)cc1	-6.3	13.1µM*	3.6	?	20.8%
CCCCN(C)CCNC(=O)Cn1c(=O)sc2ccccc21	3.7	8.28µM*	-3.1	.	0.0%
COc1ccc(OC)c(N(CC(=O)Nc2cccc(C(F)(F)F)c2)S(C)(=O)=O)c1	-6.3	26.8%	-1.8	-11.2%	4.8%
SMILES	Shiga inhibitor	Pf growth 96h	Cycloheximide cs	Pf growth 48h	NS1 inh
O=C(Nc1ccncc1)c1ccc(F)cc1	4.0	5.22µM*	8.4	.	-28.1%
CCOC(=O)c1cc(CC)sc1NC(=O)c1cc(OCC)c(OCC)c(OCC)c1	1.4	5.86µM*	0.9	8.28µM*	28.5%
Cn1c(CSCc2ccccc2)n[nH]c1=S	-7.3	25.2%	-1.7	14.2%	15.6%
CCN(CC(=O)Nc1ccc(C)c(S(=O)(=O)N2CCOCC2)c1)Cc1ccccc1	.	?	.	11.7µM*	.
COC(=O)C1=NNCC12CC(=O)N(c1ccc(Br)cc1)C2=O (stereo unspecified)	-13.1	2.9%	-4.5	9.9%	6.8%
Cc1ccc(/C(N)=N/OC(=O)CCC2CCCCC2)cc1	37.6	?	14.2*	15.9%	-32.9%
Cn1ccsc1=NC(=O)c1ccc(S(=O)(=O)C(F)F)cc1	69.2*	15.4%	26.4*	69.0%	1.3%
CC(C)N=c1scc(-c2ccco2)n1/N=C/c1ccc(O)c(O)c1	56.2	?	42.5*	?	-144.8%
COc1ccc2nc(NC(=O)CSc3nc(C)cc(C)n3)sc2c1	-14.0	-14.0%	-3.9	.	-49.5%
COc1cccc(CN(C)C(=O)CNC(=O)c2ccc(-c3ccccc3)cc2)c1OC	-5.8	?	1.5	?	-12.6%
COc1ccc(OCC(=O)Nc2nc3ccc(NC(C)=O)cc3s2)cc1	27.7	?	1.0	-5.1%	7.0%
Oc1ccccc1N=N/C(=N/Nc1ccccc1O)c1ccccc1	.	8.28µM*	.	4.15µM*	.
COc1ccc(/C(N)=N/OC(=O)c2cccs2)cc1	57.2*	27.3%	40.7*	8.4%	-63.0%
CC1C(=O)N2CCCc3cc(NC(=O)C(=O)NCCN4CCOCC4)cc1c32 (stereo unspecified)	.	25.1%	.	20.0%	.
CN1CCc2c(n(CC(O)CNCc3ccccc3)c3ccccc23)C1=O (stereo unspecified)	-16.2	19.8%	-4.6	-12.6%	-14.6%
CCN1CCc2c(C#N)c(N3CCCCC3)nc(N3CCOCC3)c2C1	-20.8	?	5.7	?	-3.4%
CN(CC(=O)Nc1ccc(F)cc1)C(=O)Cc1ccsc1	.	-2.2%	.	?	.
COc1ccc(NC(=O)c2nn(C)c3c2CS(=O)(=O)c2ccccc2-3)cc1	-3.1	?	13.1	6.6%	-3.2%
CCC1CCCCN1C(=O)c1ccc(OC2CCN(C(=O)C3CC3)CC2)cc1 (stereo unspecified)	26.1	-7.4%	-2.5	-9.5%	4.1%
COc1cccc(NC(=O)c2ccc(CN3CCc4ccccc4C3)cc2)c1	42.8	?	12.0	?	-24.8%
CCOCCCNC(=O)NC12CC3CC(CC(C3)C1)C2	-22.3	-2.0%	-9.6	-18.8%	3.3%
Cc1ccc(C2=NN(C(=O)c3cccs3)C(c3ccccc3O)C2)cc1 (stereo unspecified)	21.6	23.5%	21.7*	?	4.3%
COc1ccc2nc3oc(C(=O)N4CC(C)CC(C)C4)cc3cc2c1 (stereo unspecified)	55.7*	?	14.2	?	-42.0%
O=C(OCC(=O)N1CCN(c2ccccc2)CC1)c1cnc(Cl)c(Cl)c1	-16.1	4.3%	-10.1	-5.8%	-14.2%

Assay outcomes as filed in PubChem BioAssay.
